Screening data (PubChem)
BRCA1 expr up: increases BRCA1 expression. Potency, µM (series often up to 46.1 µM), inactives show at the top dose activation, most hits filed as activators. hit rate 1.1% among 380,000. AID 624202. MCF7-BRCA1-FFLuc reporter, luminescence, 48 h; response scale: scaled: vehicle 0%, 10 µM genistein 100%; further: nearly all actives have a fitted effect of over 80% in size
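Cells: MCF7-BRCA1-FFLuc, 2000/well. Exposure: 48 h, 37 °C, 5% CO2. Read: luminescence, 15 min post-substrate. Controls: genistein 10 microM (maximal activation), DMSO (neutral).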
Mito fusion act: blocks mitochondrial division or promotes mitochondrial fusion; S. cerevisiae fusion-defective mutant growth rescue, CellTiterGlo 48 h; Potency, µM (doses to about 46.1 µM), inactives show top-dose growth rescue (activation), most hits filed as activators; hit rate 0.23% among 320,000; AID 485298; further: % of control where 0% means no effect; nearly all actives have a fitted effect of over 45% in size
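Luminescent cell viability in 1536-well qHTS format served as the measure of rescued growth in ts fusion-mutant S. cerevisiae cultured on non-fermentable YPEG for 48 hours at 37C.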
GLP-1R inv ag: GLP-1 receptor (human) inverse agonism. P43220. HEK293 GLP-1R CRE-luciferase, luminescence, 24 h; GLP-1R form is constitutively active. Potency, µM (series often up to 38.3 µM), inactives show top-dose activity change, negative = inhibition, actives largely listed as inhibitors. hit rate 1.6% among 410,000. AID 624417; further: on the % scale 0 is the no-effect control and ±100 the full control effect; nearly all actives have a fitted effect of over 55% in size
Target sequence (P43220 whole entry, looked up): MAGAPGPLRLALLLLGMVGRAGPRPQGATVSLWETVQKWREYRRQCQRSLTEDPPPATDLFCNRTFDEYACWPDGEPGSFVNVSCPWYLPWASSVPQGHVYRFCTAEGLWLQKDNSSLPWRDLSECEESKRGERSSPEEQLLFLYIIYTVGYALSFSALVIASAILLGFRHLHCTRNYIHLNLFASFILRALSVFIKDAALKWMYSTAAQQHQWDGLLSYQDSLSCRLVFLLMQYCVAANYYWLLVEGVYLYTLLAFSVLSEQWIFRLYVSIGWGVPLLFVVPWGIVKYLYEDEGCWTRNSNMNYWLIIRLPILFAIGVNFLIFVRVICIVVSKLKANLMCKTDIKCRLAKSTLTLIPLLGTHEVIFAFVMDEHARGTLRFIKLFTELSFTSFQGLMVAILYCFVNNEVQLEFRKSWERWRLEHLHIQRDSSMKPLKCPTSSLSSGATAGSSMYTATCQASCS
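Inverse agonism was detected as reduced cAMP-driven luciferase luminescence after 24 h compound treatment. The cells were HEK293 clones expressing constitutively active human GLP-1R with the reporter. Reporter-only and GPR119 cell lines served as counterscreen controls.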
GLP1R ag: GLP-1 receptor (human) agonism; P43220; HEK293 GLP-1R CRE-luciferase, luminescence, 4-6 h; cells express a hypersensitive GLP-1R form; Potency, µM (highest dose often 45.6 µM), inactives show at the highest dose activation, actives largely listed as activators; hit rate 0.007% among 380,000; further: % of control where 0% means no effect
GLP1R cytotox: cytotoxicity in counter-screen for GLP-1R inverse agonists. HEK293 cAMP-luciferase reporter cells, luminescence, 24 h. Potency, µM (series often up to 38.3 µM), for the others: at the highest dose activity change, negative = inhibition, actives largely listed as inhibitors. hit rate 0.13% among 410,000;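 further: loss of luciferase light is scored as toxicity; on the % scale 0 is the no-effect control and ±100 the full control effect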
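To flag toxic compounds, the library was rerun on cells for 24 hr at 37 deg C and 5% CO2. Viability-linked luminescence was captured 12 min after adding luciferase detection reagent.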
Active calls of the source: *. Compounds with a hit are over-represented: about 2.8% of the library has one in this group of screens. The call rests on the fitted dose curve; in most records, active means well fitted curve in the direction sought with a large enough effect; inconclusive means small, poorly fitted or top-dose-only effect, or another doubt; inactive means no such curve, though single readings can be large; an effect the other way counts as inactive or inconclusive. Potency means the concentration at half of the fitted maximal effect.

Screening O=C(c1[nH]c2ccccc2c1Sc1ccc(Cl)cc1)N1CCCCC1 returned GLP-1R inv ag 10µM* and GLP1R cytotox -0.5%.
Screening CC(=O)c1ccc(NC(=S)Nc2ccc3cn[nH]c3c2)cc1 returned BRCA1 expr up 6.31µM*, Mito fusion act 7.7%, GLP-1R inv ag 4.2%, GLP1R ag 4.6% and GLP1R cytotox -0.9%.
`CCOC(=O)c1ccc(Nc2nc(-c3cccnc3)nc3ccccc23)cc1` gave BRCA1 expr up -52.1%, Mito fusion act 7.3%, GLP-1R inv ag 8.91µM*, GLP1R ag 4.4% and GLP1R cytotox -8.5%.
Screening COc1ccc(/C=C/C(=O)Oc2ccc(C)cc2)cc1 returned BRCA1 expr up -1.3%, Mito fusion act 2.8%, GLP-1R inv ag 34.7%, GLP1R ag 2.9% and GLP1R cytotox -22.3%.
Cc1c(C#N)c(NC(=O)CCl)n(Cc2ccccc2)c1C was read as BRCA1 expr up -88.6%, Mito fusion act 3.5%, GLP-1R inv ag inconclusive, GLP1R ag -1.5% and GLP1R cytotox inconclusive.
Cc1cccc(C2=NN(c3ccccc3)[C@H](CO)[C@H]2c2ccc(F)cc2)c1 was read as BRCA1 expr up 0.0%, GLP-1R inv ag inconclusive, GLP1R ag 6.6% and GLP1R cytotox 132.4%.
CCOc1ccccc1NC(=O)CN1CCC(NC(=O)c2ccccc2C)CC1 was read as BRCA1 expr up -27.5%, Mito fusion act -6.9%, GLP-1R inv ag -4.7%, GLP1R ag 12.7% and GLP1R cytotox 7.1%.
Screening CCOC(=O)CSc1nnc(NC(=O)NC(C)C)s1 returned BRCA1 expr up -37.1%, Mito fusion act 0.2%, GLP-1R inv ag 6.4%, GLP1R ag 1.1% and GLP1R cytotox 18.8%.
CC(=O)c1cc(C#N)c(SCCC(C)C)nc1C was read as BRCA1 expr up 19.1%, Mito fusion act inconclusive, GLP-1R inv ag 4.0%, GLP1R ag inconclusive and GLP1R cytotox 3.9%.
For O=C(CSc1ccc(Br)cc1)NCC1(N2CCCCC2)CCCCC1 the results were BRCA1 expr up -16.5%, GLP-1R inv ag inconclusive, GLP1R ag -3.0% and GLP1R cytotox inconclusive.
`CNC(=O)c1c(Br)cnn1-c1ccc(C)cc1` gave BRCA1 expr up inconclusive, Mito fusion act 2.8%, GLP-1R inv ag -4.6%, GLP1R ag 4.0% and GLP1R cytotox -11.6%.
N/C(=N\OC(=O)c1ccc2c(c1)OCO2)c1cccnc1 was read as BRCA1 expr up 10µM*, Mito fusion act -6.2%, GLP-1R inv ag 47.1%, GLP1R ag -13.5% and GLP1R cytotox 19.6%.
Screening Cc1cc2c(cc1C)CSC(c1c(O)ccc3ccccc13)SC2 returned BRCA1 expr up -101.1%, Mito fusion act 0.1%, GLP-1R inv ag 12.6µM*, GLP1R ag 0.6% and GLP1R cytotox inconclusive.
Screening C=CCc1cccc2cc(-c3nc4ccc(C)cc4[nH]3)c(=O)oc12 returned BRCA1 expr up 2µM*, GLP-1R inv ag 8.0% and GLP1R cytotox -1.3%.
For CN1CCCC1CCNc1ccc2oc3ccccc3c(=O)c2c1 (configuration not stated) the results were BRCA1 expr up 1.26µM*, Mito fusion act 5.6%, GLP-1R inv ag inconclusive, GLP1R ag -0.1% and GLP1R cytotox 0.9%.
For Cc1ccc(S(=O)(=O)N(C)c2ccc(OCC(=O)Nc3nc4c(ccc5ccccc54)s3)cc2)cc1 the results were BRCA1 expr up -7.5%, Mito fusion act -4.9%, GLP-1R inv ag 7.9%, GLP1R ag -1.3% and GLP1R cytotox 0.8%.
For O=S(=O)(Cc1noc(-c2ccc(Cl)cc2)n1)Cc1ccco1 the results were BRCA1 expr up 7.94µM*, Mito fusion act -4.9%, GLP-1R inv ag 15.3%, GLP1R ag 12.2% and GLP1R cytotox 2.4%.
C=CCn1c(SCC(=O)NCc2ccco2)nnc1-c1cccc(N(C)C)c1 was read as BRCA1 expr up 3.5%.
For C=C(C)CNC(=S)N/N=C/c1ccco1 the results were BRCA1 expr up 2.2%, Mito fusion act -11.2%, GLP-1R inv ag 4.47µM*, GLP1R ag 8.4% and GLP1R cytotox inconclusive.
